Each structure is given as a SMILES string. Inconclusive results are not listed. Entries that show only a call come without a potency. Activity calls are given as the source filed them. Calls come from the whole dose curve; as a rule, active = well fitted cell-killing curve with a large enough effect in the repeat runs; inconclusive = weak or mixed curves; inactive = no such curve, though single readings can be large or run the other way.

This is an account of results in PubChem BioAssay (Tox21).
Potency is the fitted concentration of half-maximal effect.

The assay is described as follows: qHTS assay to identify small molecule antagonists of the peroxisome proliferator-activated receptor delta (PPARd) signaling pathway - cell viability counter screen (AID 743213). Note: nearly all actives have a fitted effect of over 50% in size. The settings on record: PPARd-bla HEK293H viability, CellTiter-Glo luminescence, 17 h; series mostly up to 62 µM. The text has this:
U.S. Tox21 Program National Center for Advancing Translational Sciences [NCATS] NIH Chemical Genomics Center [NCGC] U.S. Environmental Protection Agency [EPA] National Institutes of Environmental Health Sciences [NIEHS] National Toxicology Program [NTP] U.S. Food and Drug Administration [FDA] Tox21 Assay Overview: The peroxisome proliferator-activated receptors (PPARs) are lipid-activated transcription factors of the nuclear receptor superfamily with three distinct subtypes namely PPAR alpha, PPAR delta (PPARd) and PPAR gamma. All these subtypes heterodimerizes with Retinoid X receptor (RXR) and have different physiological functions. […] To identify the compounds that inhibit PPAR-delta signaling, GeneBLAzer PPAR delta UAS-bla HEK293H cell line (Invitrogen, Carlsbad, CA, USA) containing a beta-lactamase reporter gene under the control of an Upstream Activator Sequence (UAS) was used to screen the Tox21 compound library. The cytotoxicity of the Tox21 compound library against the PPARd-bla cell line was tested in parallel by measuring the cell viability using CellTiter-Glo assay (Promega, Madison, WI) in the same wells.
Tox21 Assay Protocol Summary: PPARd-bla cells were dispensed at 3000 cells/5uL/well in 1536-well black wall/clear bottom plates using a Multidrop Combi (Thermo Fisher Scientific, Waltham, MA) dispenser. After the assay plates were incubated at 37 C and 5% CO2 for 5 h, 23 nL of compounds dissolved in DMSO, positive controls or DMSO only was transferred to the assay plate by a Pintool station (Kalypsys, San Diego, CA), followed by addition of 1ul L165041 (300 nM, final concentration in the wells). The assay plates were incubated at 37 C for 17 h, and then 1 uL of LiveBLAzerTM B/G FRET substrate was added using a Bioraptr Flying Reagent Dispenser (FRD) workstation (Beckman Coulter, Indianapolis, IN, USA). The assay plates were incubated at room temperature for 2 h and fluorescence intensity was measured by an Envision plate reader (PerkinElmer, Shelton, CT). For cell viability readout that measures cytotoxicity, 3 ul/well of CellTiter-Glo reagent was added into the assay plates using a Bioraptr FRD. After 30 min incubation at room temperature, the luminescence intensity in the plates was measured using a ViewLux plate reader (PerkinElmer).
Turning to `CC1=CC=C(C(C)C)CC1`, the Potency entry is “inactive”.

With `CCOC(=O)C(=O)CCc1ccccc1`, the Potency entry was “inactive”.

On to `CC(C)Cc1ccc(C(C)C(=O)OCc2ccccn2)cc1` (stereo not given), for which the Potency entry is “inactive”.

Turning to `Clc1ccc2c(c1)CCc1cccnc1C2=C1CCNCC1`, the Potency is 15 µM (active).

As for `C[Si](C)(CCCN)O[Si](C)(C)CCCN`, the Potency result was “inactive”.

Turning to `C=CCOC(=O)CCC1CCCCC1`, the Potency result was “inactive”.

For `COc1cc(Cl)c(OC)cc1N`, the Potency result was “inactive”.

In the case of `COc1cc2nc(N3CCN(C(=O)C4COc5ccccc5O4)CC3)nc(N)c2cc1OC` (stereo not given), the Potency entry is “inactive”.

With `O=P(O)(OCc1ccccc1)OCc1ccccc1`, the Potency entry was “inactive”.

With `NCc1ccccc1Sc1ccccc1CO`, the Potency entry is “inactive”.

On to `CN(C)C(=O)NC1(c2ccccc2)CCN(CC[C@@]2(c3ccc(F)c(F)c3)CN(C(=O)c3ccccc3)CCO2)CC1`, for which the Potency result was “inactive”.

On to `CCCCCCCN`, for which the Potency result is “inactive”.

As to `CNC(=O)CN(CCN(CCN(CC(=O)[O-])CC(=O)NC)CC(=O)[O-])CC(=O)[O-].O.[Gd+3]`, the Potency entry is “inactive”.

On to `CCOc1ccc(N)c([N+](=O)[O-])c1`, for which the Potency entry is “inactive”.

Regarding `ClCCOCCOCCCl`, the Potency entry is “inactive”.

As to `C=C1[C@H]2CC[C@@H]3[C@H]2C(C)(C)CCC[C@]13C`, the Potency entry is “inactive”.

Take `CO[C@@H]1[C@H](OC(=O)/C=C/C=C/C=C/C=C/C(=O)O)CC[C@]2(CO2)[C@H]1[C@@]1(C)O[C@@H]1CC=C(C)C`: the Potency result was “inactive”.

`CCCCc1ncc(/C=C(\Cc2cccs2)C(=O)O)n1Cc1ccc(C(=O)O)cc1`: the Potency entry is “inactive”.

In the case of `CCOC(=O)C(O)c1ccccc1` (stereo not given), the Potency entry was “inactive”.

Take `CC(=O)[O][Al]`: the Potency entry is “inactive”.

On to `O=C(O)CC(=O)C(=O)O`, for which the Potency result was “inactive”.

Turning to `CCC(=O)O[C@]1(C(=O)CCl)[C@@H](C)C[C@H]2[C@@H]3CCC4=CC(=O)C=C[C@]4(C)[C@@]3(F)[C@@H](O)C[C@@]21C`, the Potency result is “inactive”.

In the case of `NS(=O)(=O)c1ccc(N2CCCCS2(=O)=O)cc1`, the Potency entry is “inactive”.

Regarding `S=C([S-])NCCNC(=S)[S-].[Mn+2]`, the Potency result is “inactive”.

Consider `C/C=C/C=C/CO`, for which the Potency result was “inactive”.

Take `O=C(O)c1ccccc1Cl`: the Potency result was “inactive”.

With `O=S(=O)(Oc1ccc(Cl)cc1)c1ccccc1`, the Potency result was “inactive”.

With `CC(C)O.CC(C)O.CCOC(=O)/C=C(\C)O.CCOC(=O)/C=C(\C)O.[Ti]`, the Potency result was “inactive”.

As for `CCC(C)(C)CC`, the Potency is 51.3 µM (active).

`CCCCOC(=O)CCCCCCCC(=O)OCCCC`: the Potency result was “inactive”.

Take `O=CC1CC=CCC1` (stereo not given): the Potency result was “inactive”.

With `CCCCC(CC)COC(=O)COc1ccc(Cl)cc1Cl` (stereo not given), the Potency entry is “inactive”.

As to `CNCCCCOc1ccccc1Cc1ccccc1`, the Potency is 13.3 µM (active).

In the case of `O=C(O)C(S)C(S)C(=O)O` (stereo not given), the Potency result was “inactive”.

With `O=C1C(O)=C(O)C(=O)C(O)=C1O`, the Potency result is “inactive”.

In the case of `C=CCOc1ccccc1OCC(O)CNC(C)C` (stereo not given), the Potency result was “inactive”.

Regarding `Cc1ncc(CO)c(C=O)c1O`, the Potency result was “inactive”.

`C=C(C)C(=O)OCCO`: the Potency result is “inactive”.

With `O=C(Nc1ccc(S(=O)(=O)N2CCOCC2)cc1)c1cc(Cl)ccc1NS(=O)(=O)c1ccc(Cl)s1`, the Potency is 13.3 µM (active).

As for `C[C@@H]1C[C@H]2O[C@@]3(O[C@@H]2C(C)(C)O)[C@H](O)[C@@]2(C)[C@@H]4CC[C@H]5C(C)(C)[C@@H](O[C@@H]6OC[C@@H](O)[C@H](O)[C@H]6O)CC[C@@]56C[C@@]46CC[C@]2(C)[C@@H]13`, the Potency result was “inactive”.
